Values joined by “and” are separate entries in the source; they are usually repeats but may differ in a detail not shown here. Equal values may be shown once. About 83,000 compounds went through this panel and 20% of them were active in at least one assay; those are over-represented in the sample as a whole.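 The test compound was applied at a single concentration to cells in 96-well plates for 48 hours, and percent growth was recorded.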 Active and inactive are the calls of the source. How the source made its calls: active means growth percent below 10; inactive means the rest.
Experiments:
Test in all cases: NCI-60 one-dose screen, 48 h (100 = growth as untreated, 0 = no growth, -100 = all killed)
Settings in all cases: 10 µM unless noted
NCI-H23 lung = test system: NCI-H23 lung
NCI-H226 lung = test system: NCI-H226 lung
NCI-H322M lung = test system: NCI-H322M lung
HOP-62 NSCLC = test system: HOP-62 NSCLC
NCI-H460 lung = test system: NCI-H460 lung
HOP-92 NSCLC = test system: HOP-92 NSCLC
NCI-H522 lung = test system: NCI-H522 lung
A549/ATCC NSCLC = test system: A549/ATCC NSCLC
786-0 renal = test system: 786-0 renal
COLO 205 colon = test system: COLO 205 colon
DU-145 prostate = test system: DU-145 prostate
K-562 leukemia = test system: K-562 leukemia
MALME-3M melanoma = test system: MALME-3M melanoma
MDA-MB-231 breast = test system: MDA-MB-231 breast
RXF 393 renal = test system: RXF 393 renal
SF-268 CNS = test system: SF-268 CNS
SF-295 CNS = test system: SF-295 CNS
SF-539 CNS = test system: SF-539 CNS
UACC-257 melanoma = test system: UACC-257 melanoma
M14 melanoma = test system: M14 melanoma

Measured: growth

Nc1ccc(S(=O)(=O)c2ccc(N)cc2)cc1
inactive: NCI-H23 lung 99.8% and 99.3% | NCI-H226 lung 92.2% and 103% | NCI-H322M lung 96.7% and 81.5% | HOP-62 NSCLC 107% | NCI-H460 lung 109% and 102% | HOP-92 NSCLC 70.4% and 87% | NCI-H522 lung 110% and 94.6% | A549/ATCC NSCLC 98.5% | 786-0 renal 103% and 112% | COLO 205 colon 115% and 95.2% | DU-145 prostate 115% and 113% | K-562 leukemia 104% and 144% | MALME-3M melanoma 109% and 121% | MDA-MB-231 breast 108% and 112% | RXF 393 renal 104% and 108% | SF-268 CNS 112% and 108% | SF-295 CNS 94.4% | SF-539 CNS 103% and 97.6% | UACC-257 melanoma 103% and 93.4% | M14 melanoma 101% and 97.5%

Cn1cc(-c2csc(-c3cn(CCOC(N)=O)c4ccccc34)n2)c2cccnc21
inactive: NCI-H23 lung 81.2% | NCI-H226 lung 86.4% | NCI-H322M lung 90.8% | HOP-62 NSCLC 74.5% | NCI-H460 lung 82.4% | HOP-92 NSCLC 83.1% | NCI-H522 lung 24.2% | A549/ATCC NSCLC 67.4% | 786-0 renal 87.4% | COLO 205 colon 77.6% | DU-145 prostate 103% | K-562 leukemia 27.3% | MALME-3M melanoma 66.4% | MDA-MB-231 breast 80.4% | RXF 393 renal 91.4% | SF-268 CNS 95.8% | SF-295 CNS 86.2% | SF-539 CNS 92.7% | UACC-257 melanoma 88% | M14 melanoma 71.1%

COc1ccc(Oc2nc(Nc3ccc(N4CCOCC4)cc3)ncc2NC(=O)c2cc(OC)cc(OC)c2)cc1
inactive: NCI-H23 lung 101% | NCI-H226 lung 71.2% | NCI-H322M lung 96.7% | HOP-62 NSCLC 97% | NCI-H460 lung 95.5% | HOP-92 NSCLC 70.7% | NCI-H522 lung 58.2% | A549/ATCC NSCLC 82.4% | 786-0 renal 66.5% | COLO 205 colon 64.5% | DU-145 prostate 98.7% | K-562 leukemia 58.3% | MALME-3M melanoma 108% | MDA-MB-231 breast 85.2% | RXF 393 renal 52.3% | SF-268 CNS 90% | SF-295 CNS 94% | SF-539 CNS 87.2% | UACC-257 melanoma 99% | M14 melanoma 91.4%

COc1ccc(Oc2nc(Nc3ccc(N4CCOCC4)cc3)ncc2NC(=O)c2cccc(C(F)(F)F)c2)cc1
active: NCI-H522 lung 0.64%
inactive: NCI-H23 lung 87.3% | NCI-H226 lung 81.2% | NCI-H322M lung 83.6% | HOP-62 NSCLC 94.4% | NCI-H460 lung 70.2% | HOP-92 NSCLC 76.7% | A549/ATCC NSCLC 66% | 786-0 renal 87.8% | COLO 205 colon 84.8% | DU-145 prostate 91.9% | K-562 leukemia 56% | MALME-3M melanoma 97.5% | MDA-MB-231 breast 69.1% | RXF 393 renal 65.6% | SF-268 CNS 89.5% | SF-295 CNS 85.6% | SF-539 CNS 77.3% | UACC-257 melanoma 98.2% | M14 melanoma 80.7%

Cc1ccc(-c2nc3nc(-c4ccc(F)cc4)nc(N4CCCNCC4)c3o2)cc1
inactive: NCI-H226 lung 112%
active: NCI-H23 lung -79.2% | NCI-H322M lung -99% | HOP-62 NSCLC -62.2% | NCI-H460 lung -83.2% | HOP-92 NSCLC -57.6% | NCI-H522 lung -65.2% | A549/ATCC NSCLC -82.4% | 786-0 renal -86.4% | COLO 205 colon -77.6% | DU-145 prostate -94.8% | K-562 leukemia -28.4% | MALME-3M melanoma -72.7% | MDA-MB-231 breast -85.1% | RXF 393 renal -79.8% | SF-268 CNS -65.7% | SF-295 CNS -86.3% | SF-539 CNS -97.9% | UACC-257 melanoma -72.2% | M14 melanoma -86.6%

Clc1cccc(Nc2ncnc3ccc(-c4cncc(-n5cnnn5)c4)cc23)c1
inactive: NCI-H23 lung 80% | NCI-H226 lung 73% | NCI-H322M lung 15.2% | HOP-62 NSCLC 83% | NCI-H460 lung 81.6% | HOP-92 NSCLC 21.7% | NCI-H522 lung 49.2% | A549/ATCC NSCLC 55.7% | 786-0 renal 42.9% | COLO 205 colon 87.9% | DU-145 prostate 43.5% | K-562 leukemia 71.5% | MALME-3M melanoma 88.2% | MDA-MB-231 breast 67.3% | RXF 393 renal 48.4% | SF-268 CNS 70.6% | SF-295 CNS 76.9% | SF-539 CNS 87.3% | UACC-257 melanoma 92.9% | M14 melanoma 53.2%

Cc1cc2nc(C(Cl)Cl)nc(-c3ccc(Cl)cc3)n2n1
inactive: NCI-H226 lung 67% | HOP-92 NSCLC 16.1% | 786-0 renal 45% | K-562 leukemia 12.2% | UACC-257 melanoma 30.9%
active: NCI-H23 lung -19.9% | NCI-H322M lung -32.5% | HOP-62 NSCLC -8.28% | NCI-H460 lung -49.4% | NCI-H522 lung 3.6% | A549/ATCC NSCLC 0.301% | COLO 205 colon -37.2% | DU-145 prostate -3.35% | MALME-3M melanoma -16.5% | MDA-MB-231 breast -2.03% | RXF 393 renal -74.4% | SF-268 CNS 7.03% | SF-295 CNS 2.71% | SF-539 CNS 3.16% | M14 melanoma -20.3%

COc1ccccc1/C=C1\COc2ccc(O)c(O)c2C1=O
active: NCI-H522 lung -42.3% | 786-0 renal 2.1% | DU-145 prostate 5.75% | K-562 leukemia 2.89% | MALME-3M melanoma 6.18% | SF-539 CNS -23.5%
inactive: NCI-H23 lung 40.8% | NCI-H226 lung 76% | NCI-H322M lung 46.2% | HOP-62 NSCLC 17.3% | NCI-H460 lung 24.6% | HOP-92 NSCLC 29.6% | A549/ATCC NSCLC 50.6% | COLO 205 colon 77.9% | MDA-MB-231 breast 17.4% | RXF 393 renal 36.6% | SF-268 CNS 32% | SF-295 CNS 90.8% | UACC-257 melanoma 33.6% | M14 melanoma 29%

O=C(Nc1ncc(Cc2cccc(C(F)(F)F)c2)s1)c1ccc2c(c1)OCCO2
active: NCI-H460 lung 6.46% | NCI-H522 lung 8.7% | COLO 205 colon -7.82% | K-562 leukemia 8.17% | SF-295 CNS 8.97% | SF-539 CNS -0.654%
inactive: NCI-H23 lung 31.2% | NCI-H226 lung 21.3% | NCI-H322M lung 54.1% | HOP-62 NSCLC 25.2% | HOP-92 NSCLC 51.3% | A549/ATCC NSCLC 17.2% | 786-0 renal 39.9% | DU-145 prostate 15.1% | MALME-3M melanoma 50.1% | MDA-MB-231 breast 30.2% | RXF 393 renal 19.6% | SF-268 CNS 38.3% | UACC-257 melanoma 45.5% | M14 melanoma 21.6%

COc1ccc(-c2nn3c(-c4cc(F)c(Cl)cc4Cl)nnc3s2)cc1
inactive: NCI-H23 lung 54.1% | NCI-H226 lung 80% | NCI-H322M lung 79.2% | HOP-62 NSCLC 30.6% | NCI-H460 lung 32.5% | HOP-92 NSCLC 37.6% | NCI-H522 lung 23.1% | A549/ATCC NSCLC 51.1% | 786-0 renal 46.2% | COLO 205 colon 62.9% | DU-145 prostate 77.3% | K-562 leukemia 16.1% | MALME-3M melanoma 41.4% | MDA-MB-231 breast 55.2% | RXF 393 renal 61.4% | SF-268 CNS 60.3% | SF-295 CNS 13.1% | SF-539 CNS 47% | UACC-257 melanoma 72.6% | M14 melanoma 15.5%

C=C(CNCCc1ccc(O)cc1)[C@@H]1CC[C@]2(CO)CC[C@]3(C)[C@H](CC[C@@H]4[C@@]5(C)CCC(NCCc6ccc(O)cc6)C(C)(C)[C@@H]5CC[C@]43C)[C@@H]12 (stereo not given in full)
active: NCI-H23 lung -78.2% | NCI-H226 lung -61% | NCI-H322M lung -90.6% | HOP-62 NSCLC -90.7% | NCI-H460 lung -79.4% | HOP-92 NSCLC -88.4% | NCI-H522 lung -73.1% | A549/ATCC NSCLC -82.4% | 786-0 renal -89.9% | COLO 205 colon -91.1% | DU-145 prostate -98.6% | K-562 leukemia -72.9% | MALME-3M melanoma -88.2% | MDA-MB-231 breast -87.1% | RXF 393 renal -91.2% | SF-268 CNS -81.5% | SF-295 CNS -92.9% | SF-539 CNS -88.2% | UACC-257 melanoma -80.5% | M14 melanoma -85.4%

CCCNNC(=O)/C=C/c1ccc(CNCCc2c(C)[nH]c3ccccc23)cc1
active: HOP-62 NSCLC 3.81% [2.5 µM] | HOP-92 NSCLC -5.2% [2.5 µM] | COLO 205 colon -55.7% [2.5 µM] | RXF 393 renal -17.9% [2.5 µM] | UACC-257 melanoma -9.62% [2.5 µM]
inactive: NCI-H23 lung 38.6% [2.5 µM] | NCI-H226 lung 33.6% [2.5 µM] | NCI-H322M lung 15.9% [2.5 µM] | NCI-H460 lung 23.8% [2.5 µM] | NCI-H522 lung 19.7% [2.5 µM] | A549/ATCC NSCLC 14% [2.5 µM] | 786-0 renal 22.8% [2.5 µM] | DU-145 prostate 24.4% [2.5 µM] | K-562 leukemia 10.7% [2.5 µM] | MALME-3M melanoma 20% [2.5 µM] | MDA-MB-231 breast 35% [2.5 µM] | SF-268 CNS 32.1% [2.5 µM] | SF-295 CNS 18% [2.5 µM] | SF-539 CNS 31.1% [2.5 µM] | M14 melanoma 17.7% [2.5 µM]

NC1=CC(=O)c2cccnc2C1=O
active: NCI-H23 lung -33.1% | NCI-H460 lung -53.6% | HOP-92 NSCLC -31.3% | NCI-H522 lung -57.9% | DU-145 prostate -1.98% | K-562 leukemia -48.4% | MALME-3M melanoma -81.4% | MDA-MB-231 breast -13.5% | SF-268 CNS -0.409% | SF-539 CNS -89.2% | UACC-257 melanoma -48.4% | M14 melanoma -88.6%
inactive: NCI-H226 lung 59.2% | NCI-H322M lung 71.1% | HOP-62 NSCLC 14.6% | A549/ATCC NSCLC 26.6% | 786-0 renal 26.5% | COLO 205 colon 76.7% | RXF 393 renal 15.8% | SF-295 CNS 22.4%

Reference: PubChem BioAssay (NCI)
